High-throughput results as filed in PubChem BioAssay.
DT40 TDP1 no CPT = qHTS for Inhibitors of human tyrosyl-DNA phosphodiesterase 1 (TDP1): qHTS in cells in absence of CPT; DT40 Tdp1-/- hTDP1 cells, no CPT, ATP luminescence, 48 h; Potency, µM (series often up to 46.2 µM), without a hit: at the top dose activity change, negative = growth inhibition, usual class: inhibitors; actives 15% (n = 420,000); note: % is set by controls: 0 for no effect and ±100 for the full control effect; nearly all actives have a fitted effect of over 55% in size
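Chicken DT40 Tdp1-/- cells stably complemented with human TDP1 were seeded at 400 cells/well with DMSO in place of 20 nM camptothecin. After compound pinning, cells grew at least 48 hr at 37 °C; viability read by CellTiter-Glo luminescence.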
ClpP mod = qHTS Assay for Activators of ClpP; ATP-dependent Clp protease proteolytic subunit (Bacillus subtilis (strain 168)), P80244; purified B. subtilis ClpP, FRET peptide cleavage, 20 min; Potency, µM (highest dose often 57.5 µM), for inactives: top-dose activity change, negative = active; actives 1.9% (n = 340,000); AID 651965, 2013; active = well fitted falling curve with a large enough effect; inconclusive = small, poorly fitted or top-dose-only effect; inactive = no such curve, though single readings can be large or run the other way; note: the source files actives as falling curves though it sought activators and does not explain the sign; nearly all actives have a fitted effect of over 65% in size
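Purified B. subtilis ClpP, 10 microg/mL final in Tris/HCl pH8 with KCl, BSA, glycerol and Tween-20, cleaved an Abz/nitrotyrosine-quenched decapeptide. Fluorescence (ex 320, em 430) was read at 0 and 20 min at room temperature. Delta was normalized to 5.8 microM ADEP and DMSO/no-enzyme controls.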
TDP1 block = TDP1 (human) enzyme inhibition; actives 0.28% (n = 350,000); Potency, µM (doses to about 130 µM), for inactives: at the top dose activity change, negative = inhibition, usual class: inhibitors; recombinant TDP1, AlphaScreen DNA substrate cleavage; Q9NUW8; note: % is set by controls: 0 for no effect and ±100 for the full control effect; nearly all actives have a fitted effect of over 40% in size
Target sequence (Q9NUW8 whole entry, looked up): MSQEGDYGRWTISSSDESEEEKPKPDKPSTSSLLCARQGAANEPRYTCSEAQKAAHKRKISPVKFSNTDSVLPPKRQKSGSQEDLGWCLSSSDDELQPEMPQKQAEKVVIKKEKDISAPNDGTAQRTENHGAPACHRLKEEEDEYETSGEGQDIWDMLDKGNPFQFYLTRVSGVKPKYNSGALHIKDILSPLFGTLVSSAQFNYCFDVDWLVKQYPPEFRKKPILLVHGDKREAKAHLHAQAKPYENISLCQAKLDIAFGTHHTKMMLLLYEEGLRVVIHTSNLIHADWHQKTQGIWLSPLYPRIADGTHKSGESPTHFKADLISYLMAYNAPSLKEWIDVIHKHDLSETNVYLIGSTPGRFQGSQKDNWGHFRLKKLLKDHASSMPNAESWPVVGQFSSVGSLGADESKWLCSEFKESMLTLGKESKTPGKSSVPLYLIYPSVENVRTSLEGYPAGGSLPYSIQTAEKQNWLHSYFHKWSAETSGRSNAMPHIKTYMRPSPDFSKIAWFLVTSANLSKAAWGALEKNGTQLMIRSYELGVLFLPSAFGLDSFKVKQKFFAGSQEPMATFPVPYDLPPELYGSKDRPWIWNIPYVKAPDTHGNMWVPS
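Tdp1 1 nM final; 15 min RT w/ cpd; substrate 15 nM, 5 min; beads 10 ug/ml, 10 min; AlphaScreen read. Neg ctrl: no enzyme.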
TDP1 cell CPT = growth inhibition of DT40 Tdp1-/-;hTDP1 cells with camptothecin (screen for TDP1 inhibitors) | Potency, µM (highest dose often 46.2 µM), for inactives: top-dose activity change, negative = growth inhibition, actives largely listed as inhibitors | chicken DT40 Tdp1-/-;hTDP1 cells + 20 nM CPT, ATP luminescence, 48 h | actives 12% (n = 420,000); note: % is set by controls: 0 for no effect and ±100 for the full control effect; nearly all actives have a fitted effect of over 55% in size
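Chicken DT40 Tdp1-/- cells complemented with human TDP1, 400 cells/well, exposed to compounds plus 20 nM camptothecin for at least 48 h at 37 C; viability read as ATP content by CellTiter-Glo luminescence.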
Numbers without * were called inactive; ? = inconclusive; / = not tested or not shown; [ ] = another dose, or the depositor's remark. In the library only some 17% were active in any assay of this set; here they are far more common. Unless noted, calls come from the whole dose curve; as a rule, active = well fitted curve in the direction sought with a large enough effect; inconclusive = small, poorly fitted or top-dose-only effect, or another doubt; inactive = no such curve, though single readings can be large; an effect the other way counts as inactive or inconclusive. Potency is the fitted concentration of half-maximal effect.

SMILES	DT40 TDP1 no CPT	ClpP mod	TDP1 block	TDP1 cell CPT
CCOC(=O)c1cccc(NC(=O)N2Cc3ccccc3Oc3ncccc32)c1	-9%	-2%	5%	-1%
CCOc1ccccc1CNC(=O)c1ccc2nc(N3CCC(C)CC3)sc2c1	?	-6%	5%	?
COc1ccc(CC(=O)N(C)Cc2ccc(C(C)(C)C)cc2)cc1S(=O)(=O)N1CCOCC1	29µM*	0%	6%	21µM*
O=C(CSc1nc2cc(S(=O)(=O)N3CCOCC3)ccc2o1)Nc1c(F)cccc1F	21µM*	/	-10%	21µM*
Cc1ccc(-n2ncc3c2CC(C)(C)CC3NC(=O)CCc2cccnc2)cc1 (stereo not drawn)	16µM*	0%	2%	23µM*
COc1ccc(CNC(=O)CN(C)S(=O)(=O)c2ccc3[nH]c4c(c3c2)CCCC4)cc1	?	?	0%	?
Cc1cc(C)c(C)c(S(=O)(=O)NC2CCN(Cc3ccccc3)CC2)c1C	?	0%	0%	?
Cc1cccc(-n2c(C)cc(C(=S)N3CCOCC3)c2C)c1C	18µM*	-3%	3%	15µM*
O=C(Cn1cc(SCc2ccccc2F)c2ccccc21)N1CCCCCC1	?	1%	-3%	23µM*
O=C(NC(=S)N1CCN(c2ccc(F)cc2)CC1)c1ccccc1	21µM*	-1%	/	?
O=C(NC1CCCCC1)c1nc(-c2c(F)cccc2F)oc1-c1ccccc1	26µM*	4%	/	23µM*
COC(=O)c1ccc2nc(-c3ccccc3)c(Cc3ccc(C)cc3)n2c1	?	5%	/	?
c1ccc(C(NCCNC(c2ccccc2)c2ccccc2)c2ccccc2)cc1	21µM*	0%	10%	?
Cc1ccc(/C=N/Nc2nc(N3CCCCC3)nc(N3CCCCC3)n2)o1	?	/	5%	1%
Cc1cccc(N(C(=O)c2cnc3n(c2=O)CCS3)C2CCCCC2)c1	?	-3%	3%	12µM*
COc1ccc(OC)c(S(=O)(=O)N2CCC(C(=O)Nc3cccc(C(F)(F)F)c3)CC2)c1	15µM*	2%	3%	18µM*
COc1ccccc1-c1cc(C(=O)Nc2c(C)nn(Cc3ccc(Cl)cc3)c2C)no1	21µM*	-3%	5%	21µM*
CC[C@H](C)[C@@H](NC(=O)O[C@@H]1Cc2cc(Br)ccc2O[C@H]1c1cccc(OC)c1)C(=O)OC	/	/	6%	/
Cc1ccccc1S(=O)(=O)N(C)C[C@H]1OCc2cnnn2CCCC(=O)N([C@H](C)CO)C[C@H]1C	-5%	0%	/	-11%
Clc1cccc(N2CCN(CCCN3CCN(c4ccccc4)CC3)CC2)c1	?	/	/	26µM*
Cn1c(=O)c2sccc2n2c(CCC(=O)Nc3ccc(F)cc3)nnc12	?	-10%	3%	?
CC(=O)OC[C@@H]1O[C@H](C/C=N\O[C@@H](C)CN2CCCc3nc(C)c(C)cc32)C=C[C@@H]1OC(C)=O	/	/	5%[21 µM]	/
CC(=O)Nc1ccc(Nc2cc(C)nc3c(-c4ccccc4)cnn23)cc1	16µM*	-1%	1%	?
Cc1nc(N(C)Cc2ccccc2)c2nnn(Cc3ccccc3)c2n1	18µM*	-3%	6%	23µM*
CCN(CC)c1ccc(NC(=O)c2ccc3c(c2)c(C)c(C)n3C)cc1	18µM*	/	10%	23µM*
SMILES	DT40 TDP1 no CPT	ClpP mod	TDP1 block	TDP1 cell CPT
O=C(CN1CCOCC1)N(c1ccccc1)c1ccc2ccccc2c1	?	-4%	8%	-19%
COc1cccc(C(=O)Nc2cc3c(cc2N2CCCC2)n(C)c(=O)n3C)c1	?	2%	5%	?
CCC1(C2CCN(Cc3c(C)[nH]c4ccccc34)CC2)NC(=O)N(Cc2ccc3c(c2)OCO3)C1=O (stereo not drawn)	16µM*	/	/	23µM*
O=C(c1ccccc1)N1CCN(c2ncnc3c2cnn3-c2ccccc2)CC1	21µM*	-19%	2%	23µM*
COc1ccc(-c2c(C(F)(F)F)nn(C)c2NC(=O)CSCC(=O)O)cc1	0%	1%	3%	12%
Cc1ccc(OCC(=O)NC(=S)Nc2ccccn2)c(Br)c1	-6%	7%	0%	-9%
Cc1ccc2[nH]c(=O)c(CN(Cc3ccco3)C(=O)c3ccncc3)cc2c1	10µM*	?	-4%	10µM*
CN(C)c1ccc(/C=C/C(=O)c2ccccc2O)cc1	-23%	2%	12%	?
COc1ccc(OC[C@@H](O)CNC(=O)c2cccc3c2C(=O)c2ccc(-c4ccc(F)cc4OCc4ccccc4)cc2S3(=O)=O)cc1	10µM*	-3%	4%	7.3µM*
COc1cccc(-c2cc(C(=O)N3CC4(C)CC3CC(C)(C)C4)no2)c1 (stereo not drawn)	21µM*	-8%	0%	?
CN(CC1COc2ccccc2O1)C(=O)CSc1ncccn1 (stereo not drawn)	-10%	/	1%	-13%
CCc1cccc(C)c1NC(=O)C(CC)n1ncn2c(cc3cc(C)ccc32)c1=O (stereo not drawn)	?	-10%	3%	?
COc1ccc(NC(=O)N(CCC(C)C)C(C)c2cccs2)c(OC)c1 (stereo not drawn)	18µM*	2%	10%	?
COc1ccc(NC(=O)N(C)[C@H]2C[C@H]3c4[nH]c5ccc(-c6ccc(OC)cc6)cc5c4CCN3C(=O)[C@H]2[C@H](C)O)cc1	13µM*	5%	/	18µM*
O=C(Nc1nc2ccc(F)cc2s1)c1nc(S(=O)(=O)Cc2ccccc2)ncc1Cl	2.3µM*	1%	-2%	2.3µM*
CCc1ccc(NC(=O)c2cc(C(C)=O)n3ccccc23)cc1	?	-12%	0%	?
COC(=O)C/C=C\[C@H](C)[C@@H](OC)c1ccccc1Br	/	/	4%[21 µM]	/
O=C(NC1C2CCCC1CN(C1CC1)C2)c1ccc(Cl)cc1 (stereo not drawn)	29µM*	0%	/	?
CN(C)c1ncc2ncc(=O)n(C3CC3)c2n1	-30%	/	/	?
COc1ccc(NC(=O)/C(C#N)=C/c2ccc(-c3ccccc3C(=O)O)o2)cc1	-2%	/	/	6%
Cc1cc(C)c(S(=O)(=O)NCC2CCC(C(=O)NCCc3ccccc3)CC2)c(C)c1 (stereo not drawn)	15µM*	-3%	-1%	15µM*
Cc1cc2ccccc2n1CCNC(=O)c1cccc(Br)c1	12µM*	-1%	-4%[12.3 µM]	21µM*
COc1ccc(NC(=O)CN2CCN(c3ccccn3)CC2)cc1Cl	3%	-5%	/	2%
CCOP(=O)(OCC)C(Nc1ccccc1)c1cccnc1 (stereo not drawn)	-13%	-1%	6%	6%
CCCCCCCCCCCCCCCC[N+](C)(C)Cc1ccc(F)cc1	7.3µM*	-4%	/	6.5µM*
